Autofluor counter: compound fluorescence in toxin protease inhibitor counterscreen. compound autofluorescence counterscreen, microsphere flow cytometry; stronger effect = higher value. fluorescence intensity (concentration not given with the values). 360,000 compounds, 3.1% hits; in the data active = fluorescence intensity above about 16000; inconclusive = no clear call, values can overlap the other calls
BoNT A protease: blocks Botulinum neurotoxin A light chain protease. multiplex microsphere protease substrate cleavage, flow cytometry. inhibition, % at 10 µM. 360,000 compounds, 0.17% hits. AID 588499; note: plate controls were buffer without enzyme for full effect and enzyme alone for no effect
BoNT F protease: blocks Botulinum neurotoxin F light chain protease; Multiplex microsphere protease cleavage assay, flow cytometry; inhibition, % at 10 µM; 360,000 compounds, 0.22% hits; in the data active = inhibition above about 35%, passing the limit was not always enough; inconclusive = no clear call, values can overlap the other calls; note: plate controls were buffer without enzyme for full effect and enzyme alone for no effect
MazF activator: increases E. coli MazEF RNase cleavage of RNA; P0AE70; FAM/BHQ RNA-DNA oligo cleavage fluorescence, 5 h; activation, % at 20 µM; 350,000 compounds, 0.32% hits; AID 504720; in the data active = activation above about 50%
Target sequence (P0AE70 whole entry, looked up): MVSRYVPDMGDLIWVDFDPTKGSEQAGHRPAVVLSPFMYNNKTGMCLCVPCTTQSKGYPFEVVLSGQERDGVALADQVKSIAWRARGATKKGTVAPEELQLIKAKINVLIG
Anthrax LF inh2: inhibitors of Bacillus anthracis lethal factor protease | AID 588501 | P15917 | inhibition, % at 10 µM | 360,000 compounds, 0.12% hits | multiplex microsphere protease cleavage assay, LF; note: plate controls were buffer without enzyme for full effect and enzyme alone for no effect
VHR inh abs: inhibitors of human VHR1 phosphatase (DUSP3) | P51452 | recombinant VHR phosphatase, pNPP absorbance | inhibition, % at 13.3 µM | 290,000 compounds, 0.52% hits | AID 1654; in the data active = inhibition above about 50%
Target sequence (P51452 whole entry, looked up): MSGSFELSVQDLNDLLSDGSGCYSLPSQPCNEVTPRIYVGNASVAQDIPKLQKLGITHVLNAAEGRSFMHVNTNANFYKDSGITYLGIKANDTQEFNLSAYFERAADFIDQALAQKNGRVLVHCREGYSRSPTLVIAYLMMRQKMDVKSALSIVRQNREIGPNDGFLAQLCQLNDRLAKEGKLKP
* marks the source's active call; other numbers are inactive results; ? = inconclusive; . = not tested or not shown. In the library only some 4% were active in any assay of this set; here they are far more common. Cut-off read from the data, not from the text of the source, unless noted: active = inhibition above about 30%; inconclusive = no clear call, values can overlap the other calls; inactive = below that.

SMILES	Autofluor counter	BoNT A protease	BoNT F protease	MazF activator	Anthrax LF inh2	VHR inh abs
Cc1cccc(-c2nnc3sc(-c4ccccc4C)nn23)c1	16434*	-1	-4	2	-4	15
COC(=O)c1sccc1NC(=O)Nc1cccc(C(C)=O)c1	3246	0	1	-2	-3	26
COc1ccc(N2CCCC2)c(NC(=O)c2ccc(Br)o2)c1	4184	2	4	63*	-2	7
O=C(Nc1ccccc1Cl)c1cc(C2CCCCN2C(=O)c2ccccc2)on1 (stereo not drawn)	4013	0	11	.	2	.
Cc1c(C(=O)N/N=C/C(C)C)[nH]c2ccc([N+](=O)[O-])cc12	3412	-1	-3	10	0	56*
O=C1C(=O)N(c2cccc(Cl)c2)C(c2ccccc2[N+](=O)[O-])/C1=C(\O)c1ccccc1 (stereo not drawn)	21218*	-2	0	1	0	16
COc1ccc(/C=C2\Oc3ccccc3C2=O)cc1	4151	0	-4	-3	2	.
O=C(COC(=O)c1ccc(NS(=O)(=O)c2ccc3c(c2)OCCO3)cc1)NC1CC1	3911	-2	-2	8	-5	14
CCCCCCCCCCOC(=O)c1csc2nnsc12	20631*	?	-3	-10	-2	22
C=CCn1c(SCC(=O)Nc2ccc(C(=O)O)cc2)nnc1-c1cccnc1	4140	0	-4	9	2	9
CCc1ncc(C(O)c2cccc3ccccc23)n1C (stereo not drawn)	4265	0	-1	3	-10	8
COc1ccc(S(=O)(=O)Nc2cccc(NC(C)=O)c2)cc1	17504*	-7	-9	-3	-4	4
CC1(C(=O)Nc2nnc(C(C)(C)C)s2)Cc2ccccc2C(=O)O1 (stereo not drawn)	11347	-1	-12	6	-1	53*
Cc1cccc(C(=O)Nc2ccc(C(=O)N3CCCCC3C)cc2)c1 (stereo not drawn)	5660	0	-1	-1	-2	57*
CN(C)C(=C(C#N)C#N)N1CCN(c2ccc(Cl)cc2)CC1	4303	0	1	1	5	22
CCOC(=O)C1CCCN(c2c(N3CCOCC3)c(=O)c2=O)C1 (stereo not drawn)	4540	-1	-12	6	-3	25
S=c1[nH]nc(COc2ccc(Cl)cc2)o1	19965*	?	0	1	-4	10
COc1ccccc1N1CCN(/N=C(\C)c2ccc(O)cc2)CC1	3648	-3	13	-19	-9	-3
CN(CC(=O)N1CCCc2c1c(=O)oc1ccc(O)cc21)Cc1ccccc1	20887*	-4	-5	5	0	14
Cc1ccc(CCNC(=O)c2sc3nc4n(c(=O)c3c2C)CCC4)cc1	5596	0	2	8	0	21
COc1cc(C(=O)Nc2ccc(S(=O)(=O)NC(C)(C)C)cc2)cc(OC)c1OC	9618	1	5	16	0	13
O=C(CCC(=O)OCC(F)(F)C(F)F)Nc1ccc(Cl)cc1	17876*	?	6	-2	-13	29
COc1ccc(-c2ccc(SCC(=O)N3CCOCC3)nn2)cc1	22594*	1	6	3	-3	10
O=c1c(Cc2ccc(F)cc2)c(O)ccn1C1CCCCC1	2488	-1	-1	8	-2	-2
CN(C)C(=O)CSc1nnc(-c2cc(-c3cccs3)nc3ccccc23)o1	2319	2	1	3	2	10
SMILES	Autofluor counter	BoNT A protease	BoNT F protease	MazF activator	Anthrax LF inh2	VHR inh abs
CS(=O)(=O)n1nc(-c2ccc(Cl)cc2)nc1SCc1ccccc1	24875*	-4	-6	3	-1	5
Cc1ccc(C(=O)Nc2ccccc2OC(F)F)cc1	23774*	?	-2	3	-7	18
O=C(NC1CCCc2c1cnn2-c1ccc(F)cc1F)c1csnn1 (stereo not drawn)	5585	0	7	0	4	54*
CN(C)CCNC(=O)Nc1ccc(Cl)c(Cl)c1	24214*	-2	-1	2	-1	14
COc1cccc(-c2cccc(-c3nc(C(=O)Nc4ccc(-c5ccccc5)cc4)cc4c3[C@H](CCO)N(S(=O)C(C)(C)C)C4)c2)c1 (stereo partly drawn)	4303	0	-12	.	5	.
CCOC(=O)NC1C=CS(=O)(=O)C1 (stereo not drawn)	3627	0	-29	0	-1	39
CSC1=C(C#N)C(c2ccccc2Cl)C2=C(N1)c1ccccc1C2=O (stereo not drawn)	.	.	.	-2	.	26
COC(=O)C1C(=O)C2=C(CC1C)NC(C)=C(C(=O)OC(C)C)C2c1ccc(C)o1 (stereo not drawn)	23601*	0	-2	-2	2	-6
COc1cc(/C=C2\N=C(c3ccccc3)OC2=O)ccc1OC(C)=O	3967	2	?	-1	-3	1
Cc1cccc(NC(=O)Nc2cnccn2)c1C	5989	1	-1	-2	1	34
O=C(NCSC1=NCCS1)c1ccccc1	24719*	-4	-6	2	1	13
CCOC(=O)c1c(NC(=O)C(Sc2ccccc2)c2ccccc2)sc(C(N)=O)c1C (stereo not drawn)	23438*	-1	0	-4	1	27
CC(C(=O)NC1=NCCS1)N1C(=O)c2ccccc2C1=O (stereo not drawn)	23583*	-2	-7	5	-4	-12
CCc1c(C)sc(NC(=O)OC)c1C(N)=O	17066*	-1	-1	-11	2	0
CC(C)=CC(=O)Nc1nnc(C)s1	2887	1	-6	-2	-2	22
Cc1ccc(-c2noc(CSc3nnc(Cc4cccs4)n3-c3ccccc3)n2)cc1	6099	-1	0	3	1	7
Cc1[nH]c2ccccc2c1/C=N/Nc1ccc([N+](=O)[O-])cc1S(=O)(=O)Nc1ccc(Cl)cc1	14175	1	-76	-10	-25	-6
O=C(CN1CCN(C(=O)c2cccc(F)c2)CC1)NC1CCCCC1	.	.	.	1	.	18
O=C1CN=C(c2ccccc2)c2cc(Br)ccc2N1Cc1cc(=O)n2ccccc2n1	2586	-1	-7	-4	-2	4
FC(F)(F)c1cnc(/C=C/Nc2ccccc2Cl)c(Cl)c1	22771*	2	2	-2	-1	29
CC(C)NC(=O)c1sc2nc3c(c(-c4cccs4)c2c1N)CN(C)CC3	2421	1	-14	19	-3	12
Cc1cc(NC(=O)CSc2ccccn2)cc(NC(=O)CSc2ccccn2)c1	5537	1	-5	0	2	54*
Cc1nc(SCC(=O)c2cccs2)c2oc3ccccc3c2n1	9112	0	1	-1	2	56*
CCOC(=O)N(c1ccccc1)P1(=S)OCC(C)O1 (stereo not drawn)	20958*	-1	-3	0	0	10
CN(C)S(=O)(=O)c1ccc(C(=O)NC(=O)CSc2nnnn2C)cc1	4184	0	-5	4	0	.

High-throughput results deposited in PubChem by several laboratories.
